Experimental data published in PubChem BioAssay (NCATS).
Several values for one entry are separate records, joined by “and”; a condition that tells them apart may be missing. Equal values may be shown once. Inconclusive results are not listed. Activity calls are given as the source filed them. Calls follow the shape of the full dose curve.

Test: Primary qHTS to identify inhibitors of SARS-CoV-2 cell entry (AID 1645846); also: nearly all actives have a fitted effect of over 45% in size
Conditions: SARS-CoV-2 pseudovirus cell entry assay, luminescence; activity change, negative = inhibition: at 57.1 µM (top of the series) unless noted; series mostly up to 57.1 µM
Source text: Assay Provider: Wei Zheng, Ph.D.
National Center for Advancing Translational Sciences, National Institute of Health, Rockville, MD.
SARS-CoV-2 spike protein, within the viral envelope, mediates viral attachment and infection of host cells. The SARS-CoV-2 spike protein specifically binds to the host receptor ACE2 (Angiotensin-converting enzyme 2). This interaction promotes endocytosis of the viral particle, additional events lead to viral-host cell membrane fusion and release of the viral contents, allowing viral replication.
While SARS-CoV-2 requires BSL-3 facilities for live virus work, pseudotyped partices (PP) that incorporate SARS-CoV-2 spike proteins without replication elements could facilitate studies on viral entry mechanisms in a BSL-2 setting. This PP cell entry assay could also enable screening of small molecule compound libraries in BSL-2 setting to identify inhibitors of SARS-CoV-2 cell entry.
PROTOCOL TABLE (format as described by Inglese J, Shamu CE and Guy RK. 2007)
SEQUENCE No. (e.g., 1, 2, 3, etc.); […] (e.g., Cells, Incubation, Reagent, etc.); VALUE and DESCRIPTION.
1. Cells. Seed 1500 HEK293-ACE2 cells (Expi293F with stable expression of human ACE2) in 2 uL/well media (DMEM, 10% FBS, 1x L-glutamine, 1x Pen/Strep, 1 ug/ml puromycin) in white 1536-well assay plates (Greiner #782073).
2. Incubation. Incubate at 37C with 5% CO2 overnight (~16 h).
3. Compounds. Dispense 23 nL/well compounds in DMSO via pin transfer.
4. Incubation. Incubate for 1 hr at 37C 5% CO2.
5. Reagent. Dispense 2 uL/well of SARS-CoV-2-S pseudotyped particles. [a] PPs are produced with murine leukemia virus pseudotyping. [b] SARS-CoV-2-S is Wuhan-Hu-1 sequence (BEI #NR-52420) with C-terminal 19 amino acid truncation.
6. Centrifuge. […]
7. Incubation. Incubate at for 48 hr at 37C 5% CO2
8. Centrifuge. Remove supernatant with gentle centrifugation using a Blue Washer (BlueCat Bio).
9. Reagent. Dispense 4 uL/well of Bright-Glo Luciferase detection reagent (Promega #E2620).
10. Incubation. Incubate for 5 min at room temperature.
11. Detection. Read luminescence signal (Viewlux plate reader, PerkinElmer). Data was normalized with wells containing SARS-CoV-2-S PP as 100%, and wells containing bald PP (no fusion protein) as 0%.
Potency is read from the fitted curve at half-maximal effect.

Row | SMILES | activity change, negative = inhibition | outcome | Potency
1 | Cc1ccc(N(CC2=NCCN2)c2cccc(O)c2)cc1 | -6.91% and 2.72% | – | –
2 | CCCCOc1ccc(CC(=O)NO)cc1 | -20.4% and -25.7% | – | –
3 | COP(=O)(OC)C(O)C(Cl)(Cl)Cl (stereo not given) | -13.6% | – | –
4 | COc1ccc(CN(CCN(C)C)c2ncccn2)cc1 | -19.5% | – | –
5 | Cc1cc(=O)oc2cc(O)ccc12 | -8.91% | inactive | –
6 | O=C(O)CCc1nc(-c2ccccc2)c(-c2ccccc2)o1 | 2.68% | – | –
7 | CC(C(O)c1ccc(O)cc1)N1CCC(Cc2ccccc2)CC1 (stereo not given) | -24.3% | – | –
8 | Cc1ncc(COP(=O)(O)O)c(C=O)c1O | -19% | – | –
9 | N[C@@H](CSCCCO)C(=O)O | – | inactive [at 27.1 µM] | –
10 | C[C@]12CCC(=O)C=C1CC[C@@H]1[C@@H]2[C@@H](O)C[C@@]2(C)[C@H]1CC[C@]2(O)C(=O)CO | 4.28% | inactive | –
11 | C[C@]1(Cn2ccnn2)[C@H](C(=O)O)N2C(=O)C[C@H]2S1(=O)=O | 1.05% | – | –
12 | CCCC(=O)OC[C@@H](OC(=O)CCC)[C@@H](OC(=O)CCC)[C@H](Cn1c2nc(=O)[nH]c(=O)c-2nc2cc(C)c(C)cc21)OC(=O)CCC | -16.8% | – | –
13 | O=C(CCCCCCCCC#CI)Oc1ccccc1 | 1.58% | – | –
14 | CC1(C)OC[C@@H](COC(=O)CCc2ccc(OC[C@@H](O)CNCCNC(=O)N3CCOCC3)cc2)O1 | -4.74% | – | –
15 | C=C1C[C@H]2[C@@H]3C=C(C)C4=CC(=O)CC[C@]4(C)[C@H]3CC[C@]2(C)[C@@]1(OC(C)=O)C(C)=O | 2.39% | – | –
16 | OC1C(O)C(O)C(O)C(O)C1O (stereo not given) | -22.4% | – | –
17 | COc1ccc2cc1Oc1ccc(cc1)C[C@H]1c3c(cc4c(c3Oc3cc5c(cc3OC)CCN(C)[C@@H]5C2)OCO4)CCN1C | – | – | 7.94 µM (active)
18 | CC(COc1ccccc1)NC(C)C(O)c1ccc(O)cc1 (stereo not given) | – | inactive | –

Row | SMILES | activity change, negative = inhibition | outcome | Potency
19 | Oc1ccc(C(O)CNCCCCCCNCC(O)c2ccc(O)c(O)c2)cc1O (stereo not given) | – | inactive | –
20 | COc1ccc2c(c1OC)C(=O)O[C@@H]2[C@H]1c2c(cc3c(c2OC)OCO3)CCN1C | -12.9% | – | –
21 | CC(C)(C)C(=O)OCOC(=O)[C@@H]1N2C(=O)[C@@H](NC(=O)[C@H](N)c3ccccc3)[C@H]2SC1(C)C | -12.4% | – | –
22 | CCC(CN)=C(c1ccccc1)c1ccccc1 | 2.6% | – | –
23 | CC(C)C[C@@H](N)C(=O)O | 3.85% [at 27.1 µM] | – | –
24 | N[C@H](Cc1c[nH]c2ccccc12)C(=O)O | – | inactive | –
25 | N=C(N)c1ccc(OCCCOc2ccc(C(=N)N)cc2)cc1 | -8.76% | – | –
26 | CC(C)C(Br)C(=O)NC(N)=O (stereo not given) | 4.07% | – | –
27 | CC1=C(CC(=O)O)c2cc(F)ccc2/C1=C\c1ccc(S(C)=O)cc1 (stereo not given) | – | inactive | –
28 | C[C@H]1C[C@H]2[C@@H]3CCC4=CC(=O)C=C[C@]4(C)[C@H]3C(=O)C[C@]2(C)[C@@]1(O)C(=O)CO | 4.44% | inactive | –
29 | O=C1CC2(CCCC2)CC(=O)N1CCCCN1CCN(c2ncccn2)CC1 | 0.863% | – | –
30 | Cc1ccc2c(Cl)cc(Cl)c(O)c2n1 | – | inactive | –
31 | CCCCN(CCN(CCCC)C(=O)N1CCOCC1)C(=O)N1CCOCC1 | – | inactive | –
32 | CC(=O)O[C@H]1C[C@@H]2CC[C@@H]3[C@H](CC[C@@]4(C)[C@H]3C[C@H]([N+]3(C)CCCCC3)[C@@H]4OC(C)=O)[C@@]2(C)C[C@@H]1N1CCCCC1 | -7.24% | – | –
33 | CCC(=O)O[C@]1(C(=O)CCl)[C@@H](C)C[C@H]2[C@@H]3CCC4=CC(=O)C=C[C@]4(C)[C@@]3(F)[C@@H](O)C[C@@]21C | -9.65% | inactive | –
34 | CC(C)OC(=O)C(C(=O)OC(C)C)=C1SC=CS1 | -9.44% | inactive | –
35 | CC1=C2[C@H]3OC(=O)[C@@H](C)[C@@H]3CC[C@@]2(C)C=CC1=O | 2.07% | – | –
